Results: PubChem BioAssay AID651820 (National Center for Advancing Translational Sciences (NCATS), 2012)
The campaign covered roughly 340,000 compounds. About 12,000 (3.5%) were called active. About 18% were inconclusive and are not listed. The call rests on the fitted dose curve; in most records, active means well fitted inhibition curve with a large enough effect; inconclusive means small, poorly fitted or top-dose-only effect, or another doubt; inactive means no such curve, though single readings can be large or run the other way. The full list was thinned out, with actives kept by preference.

Test: qHTS Assay for Inhibitors of Hepatitis C Virus (HCV)
Conditions: Huh7.5.1 HCVcc-Cre infection, luciferase reporter, 44 h; series mostly up to 41.8 µM; activity change, negative = inhibition: at the top concentration
How it was run: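 Luciferase read-out (15 sec integration) after a 15 min room-temperature substrate step quantifies HCVcc-Cre infection. Cells, 1,000 per well, had compound added 4 h post-plating, then virus at ~0.5 moi, and were cultured 44 h.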
On the % scale 0 is the no-effect control and ±100 the full control effect; potency means the concentration at half of the fitted maximal effect.

Row | Structure (SMILES) | activity change, negative = inhibition | Potency
1 | CCOc1ccc(CCNC(=O)CN2C(=O)NC3(CCc4ccccc43)C2=O)cc1OCC (centres undefined) | 7.59% (inactive) | –
2 | CCN(CC)CCCNC(=O)c1cc2c(=O)[nH]c3ccc(C)cc3c2s1 | -15.9% (inactive) | –
3 | CC(Sc1ccccc1F)C(=O)Nc1cccc(S(=O)(=O)N2CCOCC2)c1 (centres undefined) | -2.13% (inactive) | –
4 | Cc1ccc(-c2csc(NC(=O)Cc3cccs3)n2)cc1C | -1.69% (inactive) | –
5 | CCOc1ccc(-n2c(O)c(/C=N/Nc3nc(C)cc(C)n3)c3ccccc3c2=O)cc1 | – | 2.24 µM (active)
6 | Cc1ccccc1NC(=S)NNC(=O)c1cccc(Br)c1 | 20.4% (inactive) | –
7 | O=C(CCNC(=O)c1ccc(Cl)cc1)NC1CCCc2ccccc21 (centres undefined) | -24.4% (inactive) | –
8 | CC(=O)Nc1ccc(NC(=O)C(C)OC(=O)C2CC(=O)N(CCc3ccccc3)C2)cc1 (centres undefined) | 17.8% (inactive) | –
9 | Cc1ccc(-n2ncc3c(=O)n(-c4ccc(C)c(C)c4)c(-c4ccco4)nc32)cc1 | – | 3.98 µM (active)
10 | COc1ccc(-c2csc(NC(=O)COC(=O)c3ccc(Br)o3)n2)cc1 | 0.372% (inactive) | –
11 | O=C(O)CN1CCN(C(c2ccccc2)c2ccccc2)CC1 | -3.12% (inactive) | –
12 | COc1cccc(CNS(=O)(=O)c2ccc3c(c2)CC(C)N3C(=O)C2CCC2)c1 (centres undefined) | – | 6.31 µM (active)
13 | CC(=O)OCC(=O)C1(O)CCC2C3CC(C)C4=CC(=O)CCC4(C)C3C(O)CC21C (centres undefined) | 7.93% (inactive) | –
14 | COc1cccc(NC(=S)N(CCc2c(C)[nH]c3ccccc23)Cc2ccco2)c1 | – | 25.1 µM (active)
15 | CCOc1ccc2oc(C(=O)N(CC)CC(=O)Nc3ccc(NC(C)=O)cc3)c(C)c2c1 | -16.3% (inactive) | –
16 | CCCn1c(=O)c(-c2ccccc2)c(O)c2ccccc21 | 0.771% (inactive) | –
17 | O=C(N/N=C/c1ccc([N+](=O)[O-])o1)c1cn(-c2ccccc2)nc1-c1ccc(F)cc1 | -13.3% (inactive) | –
18 | COCCN(C(=O)C(C)N1C(=O)c2ccccc2C1=O)c1c(N)n(CC(C)C)c(=O)[nH]c1=O (centres undefined) | 30.2% (inactive) | –
19 | O=C(OCCOCn1cc(Br)c(=O)[nH]c1=O)c1ccccc1 | 7.07% (inactive) | –
20 | N#CC1(Nc2ccc(-c3ccc(Cl)cc3)cc2)CCCC1 | 6.18% (inactive) | –
21 | COc1cc2nc(Cl)nc(NCCO)c2cc1OC | 4.09% (inactive) | –
22 | CCc1cccc(CC)c1NC(=S)NCc1ccc2[nH]c(C)cc2c1 | – | 14.1 µM (active)

Row | Structure (SMILES) | activity change, negative = inhibition | Potency
23 | O=C(CCCOc1ccccc1)NNC(=O)c1ccc(Cl)cc1 | 22.7% (inactive) | –
24 | Cc1ccc(C)c(NC(=S)NNC(=O)c2csc(C)c2)c1 | 8.71% (inactive) | –
25 | O=C(NCC1CCCCC1)NCC1CCCCC1 | 21.3% (inactive) | –
26 | Cc1ccc(C(=O)c2ccc(N3CCN(C)CC3)c([N+](=O)[O-])c2)cc1 | – | 10 µM (active)
27 | O=C(NC1CCCCC1)c1ccc2c(=O)n(CC3CCCO3)c(=O)[nH]c2c1 (centres undefined) | 10.9% (inactive) | –
28 | O=C(NCCCN1CCOCC1)c1ccc(N2CCCC2)c([N+](=O)[O-])c1 | 1.42% (inactive) | –
29 | COC(=O)Cc1ccc(OCC(=O)NC2CCCC2)cc1 | 4.31% (inactive) | –
30 | O=C(COC(=O)c1ccc(O)cc1O)NC(=O)c1ccccc1 | 17.8% (inactive) | –
31 | CCc1cccc(C)c1NS(=O)(=O)c1cc(Br)cnc1N | – | 11.2 µM (active)
32 | C=CCC1(CC=C)CCCN1C(=O)c1cc(COc2ccc(-n3cncn3)cc2)on1 | – | 5.01 µM (active)
33 | C/C=C/c1ccc(OCCCCN2CCC(C)CC2)c(OC)c1 | – | 14.1 µM (active)
34 | CC(C)CCn1c(CN(C)Cc2ccccc2)nc2c1c(=O)n(C)c(=O)n2C | -26.5% (inactive) | –
35 | COc1ccc(/C=C2/C(=O)N(c3ccccc3)N=C2C)c(OC)c1 | 19% (inactive) | –
36 | FC(F)(F)c1cccc(Nc2ncnc3ccccc23)c1 | -26.2% (inactive) | –
37 | O=C(NCc1ccccc1)c1cccc(NC(=O)C2CCCCC2)c1 | -17.2% [at 8.37 µM] (inactive) | –
38 | COc1cccc(NC(=O)CSc2nccn(-c3ccc4c(c3)OCCO4)c2=O)c1 | -25.2% (inactive) | –
39 | COc1ccccc1C(=O)NCCC(=O)NN1C(=O)NC2(CCCCC2)C1=O | 19.8% (inactive) | –
40 | COc1ccc(/C=C/C2=CC(C)(C)NC(=S)N2)c(OC)c1 | – | 14.1 µM (active)
41 | CC[C@@]1(C(=O)OC)N[C@H](CN(C)C(C)=O)[C@@H]2C(=O)N(C)C(=O)[C@@H]21 | 18.4% (inactive) | –
42 | CCN(CC)CCCNC(=O)c1c(O)c2cc(F)cc3c2n(c1=O)C(C)CC3 (centres undefined) | – | 10 µM (active)
43 | O=C(NNc1nc(N2CCCC2)nc(N2CCCC2)n1)c1ccccc1 | -16.4% (inactive) | –
44 | Cc1ccc(S(=O)(=O)N(C)c2ccc(OCC(=O)OCc3ccc(C#N)cc3)cc2)cc1 | 25.2% (inactive) | –

Row | Structure (SMILES) | activity change, negative = inhibition | Potency
45 | O=C(NCCc1ccccc1)c1cccc(NC(=O)c2ccccc2)c1 | -4.33% (inactive) | –
46 | COc1ccc(OCC(=O)NNC(=O)C2CCC2)cc1 | 11% (inactive) | –
47 | CCCCn1c(N)c(N(CC(C)C)C(=O)C2CSC3(C)CCC(=O)N23)c(=O)[nH]c1=O (centres undefined) | 0.302% (inactive) | –
48 | COc1ccc(CCN(C(=O)COc2ccccc2)c2nc(-c3ccccc3)cs2)cc1OC | -26% (inactive) | –
49 | NCCN1CCN2C(=O)CN(C(=O)c3ccccc3)CC12 (centres undefined) | -0.729% (inactive) | –
50 | O=C(CCNC(=O)c1ccc(Br)cc1)NCCCc1ccccc1 | 24.9% (inactive) | –
51 | O=C(COc1ccc(Br)cc1F)NCC1(N2CCCCC2)CCCCC1 | -7.28% (inactive) | –
52 | CC(C)N(Cc1ccccc1)C(=O)COC(=O)c1ccccc1SCC(=O)N1CCCC1 | -26.1% (inactive) | –
53 | CN(C)c1ccc(CSc2ccccc2)cc1 | 8.39% (inactive) | –
54 | O=C(Nc1cccc(C(F)(F)F)c1)c1cnccn1 | 11.3% (inactive) | –
55 | CN(C)C(CNC(=O)Cc1ccc([N+](=O)[O-])cc1)c1ccccc1 (centres undefined) | -24.7% (inactive) | –
56 | Cc1cn(C2CC(O)C(CO)O2)c(=O)n(CCCc2ccccc2)c1=O (centres undefined) | 34.1% (inactive) | –
57 | CCN(C(=O)CSc1cccc[n+]1[O-])c1ccccc1 | 1.01% (inactive) | –
58 | O=C1c2ccccc2C(=O)N1CCCCCCN1C(=O)c2ccccc2C1=O | 7.88% (inactive) | –
59 | CN(CC(=O)Nc1ccccc1Cl)C(=O)c1ccccc1SCC(=O)N1CCCC1 | 8.76% (inactive) | –
60 | Cc1cnc(NC(=O)c2ccccn2)s1 | – | 10 µM (active)
61 | COc1ccc(OCC(=O)Nc2ccc(N3CCC(C)CC3)cc2)cc1 | -12.1% (inactive) | –
62 | O=C(COc1cccnc1[N+](=O)[O-])Nc1ccc(Cl)cc1F | 2.37% (inactive) | –
63 | Cc1cccc(NC(=O)Nc2nnc(-c3ccccc3)o2)c1 | -2.53% (inactive) | –
64 | COc1ccc(CCNC(=O)CS(=O)(=O)Cc2nc(-c3ccc(C)cc3)oc2C)cc1OC | -21.3% (inactive) | –
